From paper PMC7862700, “An all-to-all approach to the identification of sequence-specific readers for epigenetic DNA modifications on cytosine” come the findings set out here.

What all share (test): DAPPL (digital affinity profiling via proximity ligation, sequencing); 10 mM Tris-HCl pH 7.5, 50 mM NaCl, 1 mM DTT, 4% glycerol, room temperature, 30 min; GST-TFs on glutathione beads, 16-mer random dsDNA library, 0.1% formaldehyde crosslink after washing; high values mean tight binding
For one assay, the target named is T1, FLI1 (Homo sapiens, UniProt Q01543 1-452).
T1 sequence: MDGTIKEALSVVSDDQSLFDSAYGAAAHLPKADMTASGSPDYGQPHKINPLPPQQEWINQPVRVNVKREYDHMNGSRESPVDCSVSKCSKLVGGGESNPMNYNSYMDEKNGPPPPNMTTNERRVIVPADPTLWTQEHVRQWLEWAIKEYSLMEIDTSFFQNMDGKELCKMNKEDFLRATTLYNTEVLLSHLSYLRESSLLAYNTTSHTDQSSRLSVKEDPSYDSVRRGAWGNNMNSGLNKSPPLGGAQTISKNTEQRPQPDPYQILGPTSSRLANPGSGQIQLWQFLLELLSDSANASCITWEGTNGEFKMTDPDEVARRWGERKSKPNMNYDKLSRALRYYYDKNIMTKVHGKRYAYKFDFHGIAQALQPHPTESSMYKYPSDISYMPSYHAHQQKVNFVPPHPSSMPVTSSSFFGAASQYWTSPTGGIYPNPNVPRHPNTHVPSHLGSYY
The settings on record: protein: recombinant; tags: N-terminal GST; dsDNA, one strand shown. Put shortly: (§1)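 Binding signal is defined as a hexamer's read frequency for one factor over its frequency for the tag-only sample. To obtain reads, GST-fused human transcription factors were expressed in yeast, captured on glutathione beads, barcoded with DNA and pooled with that sample. Pools met 200 nmole of a 16-mer random double-stranded DNA library in Tris/NaCl/DTT/glycerol buffer for 30 min at room temperature before washing, 0.1% formaldehyde crosslinking, proximity ligation (BsaI/T4 ligase, 1 h, 37 °C), PCR and Illumina NextSeq500 sequencing.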

A further assay concerns the target T2, ELK1 (Homo sapiens, UniProt P19419 1-428).
T2 sequence: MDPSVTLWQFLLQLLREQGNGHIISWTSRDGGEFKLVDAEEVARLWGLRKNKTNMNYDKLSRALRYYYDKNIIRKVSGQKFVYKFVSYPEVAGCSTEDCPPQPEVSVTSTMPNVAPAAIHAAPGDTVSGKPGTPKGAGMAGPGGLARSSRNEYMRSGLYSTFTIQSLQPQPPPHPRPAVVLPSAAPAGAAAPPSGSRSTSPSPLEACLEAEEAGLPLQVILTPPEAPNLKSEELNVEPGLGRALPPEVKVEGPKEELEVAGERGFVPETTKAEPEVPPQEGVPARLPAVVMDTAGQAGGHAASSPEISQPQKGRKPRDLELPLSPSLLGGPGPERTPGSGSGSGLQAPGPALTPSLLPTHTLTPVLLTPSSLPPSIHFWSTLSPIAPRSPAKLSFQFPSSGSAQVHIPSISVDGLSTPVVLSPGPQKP
The settings on record: protein: recombinant; tags: N-terminal GST; dsDNA, one strand shown. Put shortly: as §1

A further assay has as its target T3, GABPA (Homo sapiens, UniProt Q06546 1-454).
T3 sequence: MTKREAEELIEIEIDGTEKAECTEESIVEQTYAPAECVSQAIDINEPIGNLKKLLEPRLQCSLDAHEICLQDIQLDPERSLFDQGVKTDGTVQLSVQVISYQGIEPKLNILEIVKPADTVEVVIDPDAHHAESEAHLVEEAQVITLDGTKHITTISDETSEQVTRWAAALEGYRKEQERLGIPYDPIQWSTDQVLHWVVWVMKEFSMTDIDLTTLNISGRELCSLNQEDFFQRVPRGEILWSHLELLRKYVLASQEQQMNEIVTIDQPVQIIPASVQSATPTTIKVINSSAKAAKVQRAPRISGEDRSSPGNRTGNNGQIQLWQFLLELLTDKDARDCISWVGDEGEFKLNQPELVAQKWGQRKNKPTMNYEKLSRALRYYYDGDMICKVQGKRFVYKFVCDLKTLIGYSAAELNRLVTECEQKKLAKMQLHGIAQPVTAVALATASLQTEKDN
The following applies: protein: recombinant; tags: N-terminal GST; dsDNA, one strand shown. The gist of the method: as §1

The target of another assay is T4, ERG (Homo sapiens, UniProt P11308 1-479).
T4 sequence: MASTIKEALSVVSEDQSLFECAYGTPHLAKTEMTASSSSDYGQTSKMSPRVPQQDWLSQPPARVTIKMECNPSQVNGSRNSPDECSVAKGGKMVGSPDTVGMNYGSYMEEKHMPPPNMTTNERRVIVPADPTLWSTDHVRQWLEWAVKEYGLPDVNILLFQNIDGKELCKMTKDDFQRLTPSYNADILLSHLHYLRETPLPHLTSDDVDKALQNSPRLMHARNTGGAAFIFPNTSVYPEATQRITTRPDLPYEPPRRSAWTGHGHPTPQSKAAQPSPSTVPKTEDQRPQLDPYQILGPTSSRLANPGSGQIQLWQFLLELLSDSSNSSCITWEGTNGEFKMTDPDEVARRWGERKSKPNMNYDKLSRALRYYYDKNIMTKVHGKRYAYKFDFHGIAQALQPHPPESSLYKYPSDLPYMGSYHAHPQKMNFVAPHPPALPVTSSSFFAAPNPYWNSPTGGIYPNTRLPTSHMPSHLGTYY
The following applies: protein: recombinant; tags: N-terminal GST; dsDNA, one strand shown. Put shortly:
as §1

The next assay deals with ELF1 (Homo sapiens, UniProt P32519 1-619). The settings on record: protein: recombinant; tags: N-terminal GST; dsDNA, one strand shown. Put shortly:
as §1

For the next assay, the target named is T5, EHF (Homo sapiens, UniProt Q9NZC4 1-300).
T5 sequence: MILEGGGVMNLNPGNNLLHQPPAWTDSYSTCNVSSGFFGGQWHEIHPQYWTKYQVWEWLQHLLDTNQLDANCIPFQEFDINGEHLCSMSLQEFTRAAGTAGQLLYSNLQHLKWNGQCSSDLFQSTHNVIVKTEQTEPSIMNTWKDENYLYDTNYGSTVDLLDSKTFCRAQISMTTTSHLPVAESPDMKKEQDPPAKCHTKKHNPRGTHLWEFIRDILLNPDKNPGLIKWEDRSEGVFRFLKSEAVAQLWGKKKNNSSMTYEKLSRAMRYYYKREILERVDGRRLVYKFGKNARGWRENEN
The settings on record: protein: recombinant; tags: N-terminal GST; dsDNA, one strand shown. The gist of the method: as §1

The target of a further assay is SPI1 (Homo sapiens, UniProt P17947 1-270). The settings on record: protein: recombinant; tags: N-terminal GST; dsDNA, one strand shown. The gist of the method:
as §1

The target of a further assay is SPIB (Homo sapiens, UniProt Q01892 1-262). The settings on record: protein: recombinant; tags: N-terminal GST; dsDNA, one strand shown. Put shortly:
as §1

For a further assay, the target named is T6, ELK3 (Homo sapiens, UniProt P41970 1-407).
T6 sequence: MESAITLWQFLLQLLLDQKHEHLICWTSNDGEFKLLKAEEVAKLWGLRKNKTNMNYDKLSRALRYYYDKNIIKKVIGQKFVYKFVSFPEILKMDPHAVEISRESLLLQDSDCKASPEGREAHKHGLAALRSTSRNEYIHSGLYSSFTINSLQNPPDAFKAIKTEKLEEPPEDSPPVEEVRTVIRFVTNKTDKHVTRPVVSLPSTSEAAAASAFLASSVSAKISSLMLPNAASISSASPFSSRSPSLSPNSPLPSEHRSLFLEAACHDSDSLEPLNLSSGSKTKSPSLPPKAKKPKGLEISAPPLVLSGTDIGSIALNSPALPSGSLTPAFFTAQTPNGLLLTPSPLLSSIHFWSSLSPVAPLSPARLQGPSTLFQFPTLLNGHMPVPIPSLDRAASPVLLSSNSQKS
The settings on record: protein: recombinant; tags: N-terminal GST; dsDNA, one strand shown. The gist of the method:
as §1

Another assay concerns the target T7, FEV (Homo sapiens, UniProt Q99581 1-238).
T7 sequence: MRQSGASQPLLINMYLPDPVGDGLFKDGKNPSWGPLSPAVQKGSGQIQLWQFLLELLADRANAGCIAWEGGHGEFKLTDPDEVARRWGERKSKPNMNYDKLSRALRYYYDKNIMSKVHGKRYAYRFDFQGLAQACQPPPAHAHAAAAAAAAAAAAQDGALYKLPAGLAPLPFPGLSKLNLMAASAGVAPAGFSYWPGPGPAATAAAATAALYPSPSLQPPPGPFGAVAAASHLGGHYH
The settings on record: protein: recombinant; tags: N-terminal GST; dsDNA, one strand shown. The gist of the method:
as §1

Another assay has as its target ETV5 (Homo sapiens, UniProt P41161 1-510). The following applies: protein: recombinant; tags: N-terminal GST; dsDNA, one strand shown. The gist of the method: as §1
Another assay has as its target HSF1 (Homo sapiens, UniProt Q00613 1-529). The following applies: protein: recombinant; tags: N-terminal GST; chain copies: 3; dsDNA, one strand shown. The gist of the method: as §1
A further assay concerns the target ELF4 (Homo sapiens, UniProt Q99607 1-663). The settings on record: protein: recombinant; tags: N-terminal GST; dsDNA, one strand shown. The gist of the method: as §1
In the next assay the target is T8, ELK4 (Homo sapiens, UniProt P28324-2 1-405).
T8 sequence: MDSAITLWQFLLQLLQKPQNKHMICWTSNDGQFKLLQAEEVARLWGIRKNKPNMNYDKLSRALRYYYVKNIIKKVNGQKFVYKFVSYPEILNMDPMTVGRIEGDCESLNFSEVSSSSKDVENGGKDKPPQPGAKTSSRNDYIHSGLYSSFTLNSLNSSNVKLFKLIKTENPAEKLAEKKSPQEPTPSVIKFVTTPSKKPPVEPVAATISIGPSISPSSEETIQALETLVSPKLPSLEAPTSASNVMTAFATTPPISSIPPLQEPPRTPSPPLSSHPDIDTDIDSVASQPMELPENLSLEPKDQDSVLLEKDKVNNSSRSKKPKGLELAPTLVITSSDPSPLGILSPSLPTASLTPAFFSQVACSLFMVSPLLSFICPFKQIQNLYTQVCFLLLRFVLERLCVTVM
The following applies: protein: recombinant; tags: N-terminal GST; dsDNA, one strand shown. The gist of the method: as §1

A further assay concerns the target T9, ETV2 (Homo sapiens, UniProt O00321 1-342).
T9 sequence: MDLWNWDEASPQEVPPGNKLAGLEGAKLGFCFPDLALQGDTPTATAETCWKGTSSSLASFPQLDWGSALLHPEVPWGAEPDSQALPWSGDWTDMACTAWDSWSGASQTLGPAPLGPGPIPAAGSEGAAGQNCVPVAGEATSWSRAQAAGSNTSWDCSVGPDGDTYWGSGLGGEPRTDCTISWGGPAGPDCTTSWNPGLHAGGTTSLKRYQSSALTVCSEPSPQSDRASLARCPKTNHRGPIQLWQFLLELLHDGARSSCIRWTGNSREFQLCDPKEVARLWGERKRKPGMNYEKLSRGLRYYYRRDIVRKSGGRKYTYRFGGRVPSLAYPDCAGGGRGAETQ
The settings on record: protein: recombinant; tags: N-terminal GST; dsDNA, one strand shown. Put shortly: as §1

The next assay concerns the target T10, ELF3 (Homo sapiens, UniProt P78545 1-371).
T10 sequence: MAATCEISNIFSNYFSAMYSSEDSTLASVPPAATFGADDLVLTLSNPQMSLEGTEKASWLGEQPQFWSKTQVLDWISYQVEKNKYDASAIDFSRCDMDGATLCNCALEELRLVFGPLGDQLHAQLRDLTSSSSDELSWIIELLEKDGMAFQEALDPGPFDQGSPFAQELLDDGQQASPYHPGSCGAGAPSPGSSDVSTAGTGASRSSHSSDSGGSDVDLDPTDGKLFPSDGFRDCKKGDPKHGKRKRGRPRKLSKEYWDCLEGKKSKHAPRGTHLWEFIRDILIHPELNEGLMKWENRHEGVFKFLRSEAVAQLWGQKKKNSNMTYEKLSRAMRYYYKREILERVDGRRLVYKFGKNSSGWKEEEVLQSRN
The settings on record: protein: recombinant; tags: N-terminal GST; dsDNA, one strand shown. Put shortly: as §1

For another assay, the target named is CRX (Homo sapiens, UniProt O43186 1-299). The settings on record: protein: recombinant; tags: N-terminal GST; dsDNA, one strand shown. The gist of the method: as §1
Another assay addresses ETV1 (Homo sapiens, UniProt P50549 1-477). The settings on record: protein: recombinant; tags: N-terminal GST; dsDNA, one strand shown. The gist of the method:
as §1

Chain of ELF1 (P32519 whole entry): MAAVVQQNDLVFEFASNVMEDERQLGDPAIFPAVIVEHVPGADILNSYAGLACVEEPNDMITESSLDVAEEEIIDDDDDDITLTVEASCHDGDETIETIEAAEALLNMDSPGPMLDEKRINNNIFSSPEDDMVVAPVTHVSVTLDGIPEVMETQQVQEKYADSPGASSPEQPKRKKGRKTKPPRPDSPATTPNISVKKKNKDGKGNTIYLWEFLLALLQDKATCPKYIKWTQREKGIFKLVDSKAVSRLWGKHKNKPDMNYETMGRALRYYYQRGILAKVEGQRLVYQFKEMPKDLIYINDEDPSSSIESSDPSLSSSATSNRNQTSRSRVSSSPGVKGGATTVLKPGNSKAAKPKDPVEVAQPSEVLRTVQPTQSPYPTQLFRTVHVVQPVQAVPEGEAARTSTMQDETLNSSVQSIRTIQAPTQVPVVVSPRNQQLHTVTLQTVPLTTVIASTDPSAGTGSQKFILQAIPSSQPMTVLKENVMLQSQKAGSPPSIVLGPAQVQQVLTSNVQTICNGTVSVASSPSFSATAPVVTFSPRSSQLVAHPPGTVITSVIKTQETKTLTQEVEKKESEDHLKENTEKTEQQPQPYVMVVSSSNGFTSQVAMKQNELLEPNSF
Chain of ETV5 (P41161 whole entry): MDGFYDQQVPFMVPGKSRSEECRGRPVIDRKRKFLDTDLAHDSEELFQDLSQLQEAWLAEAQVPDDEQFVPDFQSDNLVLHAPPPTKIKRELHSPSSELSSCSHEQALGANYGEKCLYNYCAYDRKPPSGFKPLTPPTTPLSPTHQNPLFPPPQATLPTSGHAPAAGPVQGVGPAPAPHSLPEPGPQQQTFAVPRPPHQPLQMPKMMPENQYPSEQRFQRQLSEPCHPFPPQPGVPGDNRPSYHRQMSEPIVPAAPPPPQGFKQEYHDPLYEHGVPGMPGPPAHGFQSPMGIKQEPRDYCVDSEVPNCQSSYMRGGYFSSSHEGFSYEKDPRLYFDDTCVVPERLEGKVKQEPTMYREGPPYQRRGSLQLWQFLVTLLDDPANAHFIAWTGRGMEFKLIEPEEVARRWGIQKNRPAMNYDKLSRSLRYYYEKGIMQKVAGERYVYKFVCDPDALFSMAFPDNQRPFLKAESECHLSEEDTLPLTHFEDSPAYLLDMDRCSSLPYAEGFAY
Chain of HSF1 (Q00613 whole entry): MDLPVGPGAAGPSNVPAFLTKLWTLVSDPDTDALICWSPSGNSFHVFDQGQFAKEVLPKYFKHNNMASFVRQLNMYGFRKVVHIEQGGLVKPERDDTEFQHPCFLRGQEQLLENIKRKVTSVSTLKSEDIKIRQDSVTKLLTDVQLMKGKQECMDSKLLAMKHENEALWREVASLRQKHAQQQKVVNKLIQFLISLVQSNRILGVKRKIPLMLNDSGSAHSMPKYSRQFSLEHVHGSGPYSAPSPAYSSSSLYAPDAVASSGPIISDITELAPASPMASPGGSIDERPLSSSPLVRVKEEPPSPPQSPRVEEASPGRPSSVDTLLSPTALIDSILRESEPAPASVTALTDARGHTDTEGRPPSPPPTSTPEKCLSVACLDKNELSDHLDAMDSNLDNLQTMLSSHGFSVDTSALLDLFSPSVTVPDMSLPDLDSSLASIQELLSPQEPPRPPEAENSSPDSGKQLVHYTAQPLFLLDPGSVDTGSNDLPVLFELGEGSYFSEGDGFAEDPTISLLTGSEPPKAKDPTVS
Chain of ELF4 (Q99607 whole entry): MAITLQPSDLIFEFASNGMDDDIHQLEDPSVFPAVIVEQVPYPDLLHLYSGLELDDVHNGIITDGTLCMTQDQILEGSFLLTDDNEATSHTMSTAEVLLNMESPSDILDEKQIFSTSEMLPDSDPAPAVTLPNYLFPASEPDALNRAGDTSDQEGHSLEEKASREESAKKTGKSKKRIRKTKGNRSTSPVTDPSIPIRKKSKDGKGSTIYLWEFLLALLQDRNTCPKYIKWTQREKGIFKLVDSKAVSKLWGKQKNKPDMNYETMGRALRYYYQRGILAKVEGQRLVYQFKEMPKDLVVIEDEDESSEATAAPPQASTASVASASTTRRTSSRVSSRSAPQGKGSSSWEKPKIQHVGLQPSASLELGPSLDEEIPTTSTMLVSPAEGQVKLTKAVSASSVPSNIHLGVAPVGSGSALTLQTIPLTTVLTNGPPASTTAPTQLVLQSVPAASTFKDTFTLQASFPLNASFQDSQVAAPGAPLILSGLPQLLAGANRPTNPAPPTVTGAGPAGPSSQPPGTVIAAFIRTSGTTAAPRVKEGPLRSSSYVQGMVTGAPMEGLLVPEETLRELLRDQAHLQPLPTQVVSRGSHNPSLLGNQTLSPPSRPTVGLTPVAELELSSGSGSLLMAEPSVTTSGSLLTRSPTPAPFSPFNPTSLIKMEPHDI
Chain of SPIB (Q01892 whole entry): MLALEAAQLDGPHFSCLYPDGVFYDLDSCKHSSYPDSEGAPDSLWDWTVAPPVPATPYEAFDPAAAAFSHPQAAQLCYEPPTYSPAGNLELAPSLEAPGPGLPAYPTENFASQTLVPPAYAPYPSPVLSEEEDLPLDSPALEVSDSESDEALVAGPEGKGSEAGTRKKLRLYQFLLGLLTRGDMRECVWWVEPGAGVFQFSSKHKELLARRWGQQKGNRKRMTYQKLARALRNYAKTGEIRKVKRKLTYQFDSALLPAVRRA
Chain of CRX (O43186 whole entry): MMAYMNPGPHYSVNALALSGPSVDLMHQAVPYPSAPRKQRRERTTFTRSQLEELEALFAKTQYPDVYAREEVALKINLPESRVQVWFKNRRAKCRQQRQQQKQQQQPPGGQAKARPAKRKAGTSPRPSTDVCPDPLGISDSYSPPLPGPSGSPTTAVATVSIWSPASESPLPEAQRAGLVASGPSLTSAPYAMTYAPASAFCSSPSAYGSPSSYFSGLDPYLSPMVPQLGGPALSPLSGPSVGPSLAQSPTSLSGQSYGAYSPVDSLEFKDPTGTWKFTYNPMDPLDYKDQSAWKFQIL
Chain of ETV1 (P50549 whole entry): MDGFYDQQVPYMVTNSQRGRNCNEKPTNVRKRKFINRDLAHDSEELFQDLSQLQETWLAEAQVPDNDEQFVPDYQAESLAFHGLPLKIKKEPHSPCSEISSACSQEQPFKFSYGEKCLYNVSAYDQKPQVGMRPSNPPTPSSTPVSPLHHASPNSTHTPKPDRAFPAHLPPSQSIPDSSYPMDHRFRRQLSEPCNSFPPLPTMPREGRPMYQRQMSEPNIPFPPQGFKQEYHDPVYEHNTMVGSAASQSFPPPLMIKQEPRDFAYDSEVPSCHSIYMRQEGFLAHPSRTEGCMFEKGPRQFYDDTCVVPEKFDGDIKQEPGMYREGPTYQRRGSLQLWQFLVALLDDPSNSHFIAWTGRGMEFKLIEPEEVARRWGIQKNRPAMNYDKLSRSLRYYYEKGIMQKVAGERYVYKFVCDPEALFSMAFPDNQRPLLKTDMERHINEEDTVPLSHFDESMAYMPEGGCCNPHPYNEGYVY

In the case of CTTTAG, the binding signal with FLI1 was 1.27 fold enrichment (6-mer frequency, TF over GST control); in the assay with ELK1, 1.31 fold enrichment (6-mer frequency, TF over GST control); with GABPA, 1.21 fold enrichment (6-mer frequency, TF over GST control); in the assay with ERG, 1.12 fold enrichment (6-mer frequency, TF over GST control); in the assay with ELF1 it was 1.19 fold enrichment (6-mer frequency, TF over GST control); with EHF it was 1.08 fold enrichment (6-mer frequency, TF over GST control). Also, the binding signal in the assay with SPI1 is 1.28 fold enrichment (6-mer frequency, TF over GST control); with SPIB, 1.11 fold enrichment (6-mer frequency, TF over GST control); with ELK3, 1.11 fold enrichment (6-mer frequency, TF over GST control); with FEV it was 1.18 fold enrichment (6-mer frequency, TF over GST control); with ETV5 it was 1.1 fold enrichment (6-mer frequency, TF over GST control); with HSF1, 1.37 fold enrichment (6-mer frequency, TF over GST control). Moreover, the binding signal with ELF4 was 1.26 fold enrichment (6-mer frequency, TF over GST control); with ELK4 it was 1.15 fold enrichment (6-mer frequency, TF over GST control); in the assay with ETV2, 1.23 fold enrichment (6-mer frequency, TF over GST control); in the assay with ELF3, 1.34 fold enrichment (6-mer frequency, TF over GST control); with CRX, 1.51 fold enrichment (6-mer frequency, TF over GST control); with ETV1 it was 1.24 fold enrichment (6-mer frequency, TF over GST control).
